Measured values reported in PubChem BioAssay AID1851 (National Center for Advancing Translational Sciences (NCATS), 2009).
Where “and” joins values, the source holds several entries; their conditions need not be identical. Equal entries are not always repeated. About 5,800 (36%) of roughly 16,000 compounds were called active. Another 23% or so got no clear call; they are omitted. The call rests on the fitted dose curve; in most records, active means well fitted curve in the direction sought with a large enough effect; inconclusive means small, poorly fitted or top-dose-only effect, or effect the other way; inactive means no such curve, though single readings can be large or run the other way. The list shows a part of the results. Some structures have more than one record in an assay (separate samples or runs), and their calls can disagree.

Molecular target: Cytochrome P450 2C19 (Homo sapiens) (UniProt P33261)
Sequence (P33261 whole entry, looked up): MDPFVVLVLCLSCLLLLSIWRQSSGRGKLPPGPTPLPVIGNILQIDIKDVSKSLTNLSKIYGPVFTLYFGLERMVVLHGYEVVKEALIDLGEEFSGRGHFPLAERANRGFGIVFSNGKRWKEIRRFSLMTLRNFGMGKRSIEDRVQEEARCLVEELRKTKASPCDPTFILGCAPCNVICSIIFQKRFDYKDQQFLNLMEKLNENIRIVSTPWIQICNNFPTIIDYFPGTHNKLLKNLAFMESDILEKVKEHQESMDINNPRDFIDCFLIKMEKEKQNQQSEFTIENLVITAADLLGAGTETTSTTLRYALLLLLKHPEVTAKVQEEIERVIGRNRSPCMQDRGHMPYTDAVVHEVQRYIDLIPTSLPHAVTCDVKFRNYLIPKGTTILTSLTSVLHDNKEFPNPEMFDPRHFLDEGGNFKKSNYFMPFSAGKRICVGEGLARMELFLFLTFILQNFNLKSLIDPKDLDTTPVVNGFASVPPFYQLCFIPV
Assay: Cytochrome panel assay with activity outcomes
Conditions: recombinant CYP, pro-luciferin dealkylation, luminescence, p450-cyp2c19; series mostly up to 57.1 µM
Method: The P450 gene superfamily is involved in the metabolism and clearance of xenobiotics. This assay used various human CYP P450 isozymes to measure the dealkylation of various pro-luciferin substrates to luciferin. The luciferin is then measured by luminescence after the addition of a luciferase detection reagent. Pro-luciferin substrate concentration in the assay was equal to its KM for its CYP P450 isozyme. Inhibitors and some substrates limit the production of luciferin, and decrease measured luminescence.
NCGC Assay Protocol Summary:
1, Reagent, 2 uL, Isozyme and Pro-Luciferin
2, Library compounds, 23 nl, 40 uM to 0.24 nM dilution series
3, Controls, 23 nl, Isozyme specific inhibitor
4, Reagent, 2 uL, NADPH regeneration solution
5, Incubation time, 60 min, Isozyme specific temperature
6, Reagent, 4ul, Detection reagent
7, Incubation time, 20 min, Isozyme specific temperature
8, Detection, 1 sec, ViewLux luminescent read
The luciferase-based P450-GloTM Screening Systems were obtained from Promega (Madison, WI) for CYP 1A2 (V9770), CYP 2C9 (V9790), CYP2 C19 (V9880), CYP 2D6 (V9890), and CYP 3A4 Luciferin-PPXE (V9910) and were adapted for 1,536-well microplates and an automated protocol. The control compounds furafylline for 1A2 (F124), sulfaphenazole for CYP 2C9 (S0758), ketoconazole for CYP 2C19 (K1003), quinidine for 2D6 (Q3625), and ketoconazole for 3A4 (K1003) were purchased from Sigma Aldrich (St. Louis, MO). Recombinant P450 enzymes were obtained from baculovirus constructs expressed in insect cells (BD/Gentest).
Medium-binding white solid Kalypsys plates used. Mixtures kept on ice. 1A2: 10 nM 1A2, 100 uM Luc-ME, 100 mM KPO4; 2C9: 10 nM 2C9, 100 uM Luc-H, 25 mM KPO4; 2C19: 5 nM 2C19, 10 uM Luc-H EGE, 50 mM KPO4; 2D6: 5 nM 2D6, 30 uM Luc-ME EGE, 100 mM KPO4; 3A4: 10 nM, 25 uM Luc-PPXE. All amounts are reflected in their final concentration, working concentration is 2x.
NADPH regeneration solution: 1.3 mM NADP+, 3.3 mM glucose-6-phosphate, 3.3 mM MgCl2, 0.4 U/mL glucose-6-phosphate dehydrogenase for all isozymes, 200 mM KPO4 for 3A4. Mixture prepared at RT but kept on ice during automated run.
RT incubation in auxilliary plate hotel for 1A2, 2D6, and 3A4; 37C for 2C9 and 2C19.
Keywords: P450, CYP1A2, CYP2C19, CYP2C9, CYP2D6, CYP3A4, Luciferase, MLSMR, MLSCN, NIH Roadmap, qHTS, NCGC
On the % scale 0 is the no-effect control and ±100 the full control effect.

Row | Structure (SMILES) | AC50 | activity, negative = inhibition
1 | O=C(Nc1ccccc1)N1CCCC2(CCN(C(=O)Oc3ccccc3)CC2)C1 | inactive | 
2 | COc1cccc(-n2c(O)c(C=NCCN3CCOCC3)c(=O)[nH]c2=O)c1 | inactive | 
3 | C=C1CC[C@H](O)C/C1=C/C=C1\CCC[C@]2(C)[C@H]1CC[C@H]2[C@@H](C)CCCC(C)C | inactive | 
4 | O=C(O)[C@@H]1C[C@H]1[C@@H](NP(=O)(c1ccccc1)c1ccccc1)c1ccccc1 | inactive | 
5 | Nc1nc2ccc(Cl)cc2c2nc(-c3ccco3)nn12 | inactive | 
6 | NC(N)=NS(=O)(=O)c1ccc(N)cc1 | inactive | 
7 | C[N+]1([O-])[C@@H]2CC(OC(=O)[C@@H](CO)c3ccccc3)C[C@@H]1[C@H]1O[C@H]12 (stereo not given in full) | inactive | 
8 | NCC[C@H](O)C(=O)N[C@H]1C[C@@H](N)[C@@H](O[C@H]2O[C@@H](CN)[C@@H](O)[C@@H](O)[C@@H]2N)[C@@H](O[C@H]2O[C@@H](CO)[C@@H](O)[C@@H]2O)[C@@H]1O |  | 23.6% [at 25.6 µM] (inactive)
9 | C=C(C)[C@H]1CC[C@]2(C(=O)O)CC[C@]3(C)[C@@H](CC[C@H]4[C@@]5(C)CC[C@@H](O)C(C)(C)[C@@H]5CC[C@@]43C)[C@H]12 | inactive | 
10 | CCOC(C(=O)OCCCN(CC)CC)(c1ccccc1)c1ccccc1 | inactive | 
11 | COc1ccc(OC)c([C@H](O)[C@H](C)N)c1 | inactive | 
12 | C/C(O)=C(/C#N)C(=O)Nc1cc(Br)ccc1Br | inactive | 
13 | NC1=Nc2ccccc2Oc2ccccc21 | inactive | 
14 | CCN(CC)C(=O)N[C@@H]1C[C@H]2c3cccc4[nH]cc(c34)C[C@@H]2N(C)C1 | inactive | 
15 | NCCc1c[nH]c2ccc(C(N)=O)cc12 | inactive | 
16 | O=C(CN1CCCCC1)Nc1ccc(Br)cc1C(=O)c1ccccc1Cl | 7.94 µM (active) | 
17 | CCCCc1nc2ccccc2c(=O)n1-c1ccc(Cl)cc1[N+](=O)[O-] | inactive | 
18 | COC1(CS(=O)c2ccccc2)CCN(CCc2c[nH]c3ccc(F)cc23)CC1 (stereo not given) | inactive | 
19 | c1ccc(CCCCN2CCC(c3ccccc3)CC2)cc1 | 15.8 µM (active) | 
20 | CCOC(=O)[C@@H]1[C@@H]2c3ccccc3-c3ccccc3[C@H]2C[C@H]1O | 2 µM (active) | 

Row | Structure (SMILES) | AC50 | activity, negative = inhibition
21 | CN1CC[C@@]23c4ccccc4N[C@H]1[C@]21CCN(C)[C@@H]3Nc2ccccc21 |  | 15.2% [at 25.6 µM] (inactive)
22 | CCOP(=O)(OCC)C(NC(=O)C(Cl)Cl)C(Cl)(Cl)Cl (stereo not given) | 10 µM (active) | 
23 | O=C1Nc2ccc(I)cc2/C1=C/c1cc(Br)c(O)c(Br)c1 | inactive | 
24 | CN(C)C(=O)Oc1cccc([N+](C)(C)C)c1 | inactive | 
25 | C[C@]12N[C@H](Cc3ccccc31)c1ccccc12 | inactive | 
26 | Cn1c[n+](C)cc1C(O)c1ccccc1 (stereo not given) | inactive | 
27 | CN1[C@@H]2CC[C@H]1CC(O[C@@H](c1ccccc1)c1ccc(Cl)cc1)C2 (stereo not given in full) | inactive | 
28 | O=C(Nc1ccc(Cl)cc1)Nc1nccs1 | 25.1 µM (active) | 
29 | O=C(Cc1ccc(Cl)c(Cl)c1)N1CCCC[C@H]1CN1CCCC1 | inactive and 6.31 µM (active) | 
30 | O=C1C2CCN(CC2)C1(CO)CO | 0.631 µM (active) | -4.59% [at 11.4 µM] (inactive)
31 | Cc1ccc(CCN2CC(C(=O)N3CCC4(CC3)OCCO4)CC2=O)cc1 (stereo not given) | inactive | 
32 | CSC([N-]/N=C/c1cccc(C)n1)=[S]=[Cu].CS[C@H]([S-])[N-]/N=C/c1cccc(C)n1 | 0.2 µM (active) | 
33 | CCOC(=O)c1[nH]c(C)c(C(=O)N2CCC3(CC2)OCCO3)c1C | 5.01 µM (active) | 
34 | COc1ccc(C2SCC(=O)Nc3c2c(C)nn3-c2ccccc2)cc1OC (stereo not given) | 10 µM (active) | 
35 | Nc1ccc(CCN2CCN(c3cccc(C(F)(F)F)c3)CC2)cc1 | 7.94 µM (active) | 
36 | c1csc(CN2CCC3(CCNCC3)CC2)n1 | inactive | 
37 | COc1ccc(NC(=O)N2CCCC3(CCN(C(=O)Oc4ccccc4)CC3)C2)cc1 | inactive | 
38 | O=C(c1ccc(-c2nnc(Nc3ccccc3)c3ccccc23)cc1)N1C[C@H]2C[C@H](C1)c1cccc(=O)n1C2 | 8.91 µM (active) | 
39 | CCCN(CCC)[C@H]1CCc2c(F)ccc(O)c2C1 | inactive | 
40 | O=C(Oc1ccc([N+](=O)[O-])cc1)N1CCC(N2CCCCC2)CC1 | inactive | 

Row | Structure (SMILES) | AC50 | activity, negative = inhibition
41 | CCOC(=O)c1ncn2c1CN(C)C(=O)c1cc(F)ccc1-2 | 1.58 µM (active) | 
42 | CN(C)CCOC(=O)COc1ccc(Cl)cc1 | inactive | 
43 | Cc1ccc(OP(=O)(Oc2ccc(C)cc2)N2C=Cc3ccccc3[C@H]2C#N)cc1 | 2.51 µM (active) | 
44 | S=C(S)N1CCCC1 | 3.98 µM (active) | 
45 | CN1CCC(c2c[nH]c3ccc(O)cc23)CC1 | inactive | 
46 | CCOC(=O)c1ncn2c1[C@H]1CCCN1C(=O)c1cc(OC)ccc1-2 | inactive | 
47 | COc1c2c(cc3c1OCO3)CCN(C)C2 |  | -28.1% [at 25.6 µM] (inactive)
48 | Cc1c(C(=O)c2ccc3ccccc3c2)c2cccc3c2n1[C@H](CN1CCOCC1)CO3 | inactive | 
49 | N[C@@H](Cc1cc(Br)c(O)c(Br)c1)C(=O)O |  | 11.6% [at 11.4 µM] (inactive)
50 | COc1ccc(Cl)cc1NC(=O)NCCCl | 20 µM (active) | 
51 | CC(=NCCN1CCOCC1)c1c(O)n(Cc2ccccc2)c(=O)[nH]c1=O | inactive | 
52 | CCCN1CCc2cc(O)cc3c2[C@H]1Cc1ccc(O)c(O)c1-3 | inactive | 
53 | O=S(=O)(O)/C(=C\c1ccccc1)c1ccccc1 (tested in a mixture with another compound) |  | -40.3% [at 11.4 µM] (inactive)
54 | CCN1C[C@]2(C)CC[C@@H](O)[C@]34[C@@H]5CC6[C@@H](OC)C[C@@](O)([C@H]5[C@@H]6O)[C@@H](C[C@@H]23)[C@H]14 | inactive | 
55 | Cc1ncsc1CCCl | 7.94 µM (active) | 
56 | N[C@@H](Cn1oc(=O)[nH]c1=O)C(=O)O | inactive | 
57 | NC(=O)COc1c(F)cc(SCCNS(=O)(=O)c2ccccc2)cc1F | inactive | 
58 | O=C1NCN(c2ccccc2)C12CCN(CCCOc1ccc(F)cc1)CC2 | inactive | 
59 | Cc1nccc2c1[nH]c1ccccc12 | inactive | 
